Measured values as given in PubChem BioAssay (NCI).
About 83,000 compounds went through this panel and 20% of them were active in at least one assay; those are over-represented in the sample as a whole.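 Values shown are percent growth following 48 h exposure of cells in 96-well plates to a single concentration of compound; below 10 was considered active.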 Unmarked numbers belong to inactive results. Activity calls are given as the source filed them.

Columns and labels:
Experiment in all cases: NCI-60 one-dose screen, 48 h (100 = growth as untreated, 0 = no growth, -100 = all killed)
Details in all cases: 10 µM unless noted
[1] = tested on: DU-145 prostate
[2] = tested on: K-562 leukemia
[3] = tested on: MALME-3M melanoma
[4] = tested on: RXF 393 renal
[5] = tested on: SF-268 CNS
[6] = tested on: SF-295 CNS
[7] = tested on: SF-539 CNS
[8] = tested on: UACC-257 melanoma
[9] = tested on: M14 melanoma
[10] = tested on: HCT-15 colon
[11] = tested on: HT29 colon
[12] = tested on: SNB-75 CNS
[13] = tested on: SNB-19 CNS
[14] = tested on: U251 CNS
[15] = tested on: PC-3 prostate
[16] = tested on: SK-MEL-5 melanoma
[17] = tested on: UACC-62 melanoma
[18] = tested on: LOX IMVI melanoma
[19] = tested on: SK-MEL-28 melanoma
[20] = tested on: MDA-MB-231 breast

SMILES: COc1cccc(Cc2cc(-c3ccccc3)nn(CC(=O)c3ccccc3)c2=O)c1
- growth [1]: 63.3%
- growth [2]: 22.5%
- growth [3]: 97.1%
- growth [4]: 60.1%
- growth [5]: 54%
- growth [6]: 68.1%
- growth [7]: 49.9%
- growth [8]: 95%
- growth [9]: 60.3%
- growth [10]: 20.2%
- growth [11]: 36.6%
- growth [12]: 50.9%
- growth [13]: 58%
- growth [14]: 37.1%
- growth [15]: 41.4%
- growth [16]: 39.4%
- growth [17]: 45.9%
- growth [18]: 11.8%
- growth [19]: 73.2%

SMILES: COc1ccc(-c2nc(NCCO)[nH]c(=O)c2C#N)cc1
- growth [1]: 101%
- growth [2]: 97.1%
- growth [3]: 101%
- growth [4]: 117%
- growth [5]: 99.2%
- growth [6]: 97.1%
- growth [7]: 104%
- growth [8]: 112%
- growth [9]: 99.9%
- growth [10]: 104%
- growth [11]: 94.7%
- growth [12]: 91.8%
- growth [13]: 105%
- growth [14]: 103%
- growth [15]: 91.4%
- growth [16]: 107%
- growth [17]: 102%
- growth [18]: 103%
- growth [19]: 108%

SMILES: COc1ccc(N2C(=O)C(Oc3ccccc3)C2c2ccc(C)cc2)cc1 (configuration not stated)
- growth [1]: 113%
- growth [2]: 95.1%
- growth [3]: 93.4%
- growth [20]: 101%
- growth [4]: 126%
- growth [5]: 102%
- growth [6]: 89.6%
- growth [7]: 98.6%
- growth [8]: 95.3%
- growth [9]: 93.1%
- growth [10]: 91.2%
- growth [13]: 101%
- growth [14]: 90.1%
- growth [15]: 97.6%
- growth [16]: 104%
- growth [17]: 102%
- growth [18]: 98.1%
- growth [19]: 99.5%

SMILES: CCOC(=O)Nc1ccc(-c2nc(-c3cccc(OCCN4CCOCC4)c3)c(-c3ccnc(Br)c3)[nH]2)cc1
- growth [1]: 67.2%
- growth [2]: 1.64% (active)
- growth [3]: 40.3%
- growth [20]: 46.2%
- growth [4]: -25.9% (active)
- growth [5]: 62.3%
- growth [6]: -53.9% (active)
- growth [7]: 23.4%
- growth [8]: 60%
- growth [9]: 57.4%
- growth [10]: 11%
- growth [13]: 50.6%
- growth [14]: 26.5%
- growth [15]: 26.2%
- growth [16]: 38.1%
- growth [17]: 32.9%
- growth [19]: 30.6%

SMILES: O=C1CCC/C=C\C[C@H]2C=CC(=O)/C2=C/C[C@H](CCc2cccc(C(F)(F)F)c2)O1
- growth [1]: -44.6% (active)
- growth [2]: 0.315% (active)
- growth [3]: -25.5% (active)
- growth [4]: -81.9% (active)
- growth [5]: -39% (active)
- growth [6]: -22.9% (active)
- growth [7]: -56.7% (active)
- growth [8]: -34.7% (active)
- growth [9]: -30.9% (active)
- growth [10]: -10.8% (active)
- growth [11]: -31.9% (active)
- growth [12]: 15.2%
- growth [13]: -17.1% (active)
- growth [14]: -93% (active)
- growth [15]: -20.7% (active)
- growth [16]: -82.8% (active)
- growth [17]: -45.9% (active)
- growth [19]: -39.5% (active)

SMILES: CCCCCCCNC(=O)CCCNc1ncnc2c1ncn2-c1cccc(C(C)O)c1 (configuration not stated)
- growth [1]: 94.4%
- growth [2]: 41.6%
- growth [3]: 84.8%
- growth [4]: 89.9%
- growth [5]: 83.8%
- growth [6]: 93.6%
- growth [7]: 94.1%
- growth [8]: 121%
- growth [9]: 89.3%
- growth [10]: 87.2%
- growth [11]: 93.7%
- growth [12]: 104%
- growth [13]: 96.3%
- growth [14]: 96.9%
- growth [15]: 85%
- growth [16]: 85.9%
- growth [17]: 90.3%
- growth [18]: 101%
- growth [19]: 96.2%

SMILES: COC(=O)CCC/C=C\C[C@H]1C=CC(=O)/C1=C/C[C@@H](O)CCc1cccc(C(F)(F)F)c1
- growth [1]: 2.5% (active)
- growth [2]: 1.71% (active)
- growth [3]: 58.4%
- growth [4]: -73.5% (active)
- growth [5]: -2.42% (active)
- growth [6]: -21.1% (active)
- growth [7]: -14.1% (active)
- growth [8]: -6.49% (active)
- growth [9]: -32.4% (active)
- growth [10]: -5.76% (active)
- growth [11]: -30.6% (active)
- growth [12]: 97.9%
- growth [13]: 4.49% (active)
- growth [14]: -84.3% (active)
- growth [15]: -39% (active)
- growth [16]: -83.3% (active)
- growth [17]: -60% (active)
- growth [18]: -64.2% (active)
- growth [19]: -45.9% (active)

SMILES: COC(=O)[C@H](C)NC(=O)NC(=O)NC(=O)CI
- growth [1]: 84.5%
- growth [2]: 7.73% (active)
- growth [3]: -53.9% (active)
- growth [4]: 59.1%
- growth [5]: 82.6%
- growth [6]: 91.9%
- growth [7]: 94.6%
- growth [8]: 104%
- growth [9]: 58.5%
- growth [10]: 51.4%
- growth [11]: 67.2%
- growth [12]: 112%
- growth [13]: 108%
- growth [14]: 96.9%
- growth [15]: 86.7%
- growth [16]: 99.5%
- growth [17]: 41.2%
- growth [18]: -66.2% (active)
- growth [19]: 48%

SMILES: COC1=C(C)C(=O)c2c(c(CCCl)c3n2CCC3O)C1=O (configuration not stated)
- growth [1]: 1.19% (active)
- growth [2]: 22%
- growth [3]: -55.7% (active)
- growth [4]: -53.7% (active)
- growth [5]: 9.6% (active)
- growth [6]: -12% (active)
- growth [7]: -28.8% (active)
- growth [8]: -44.8% (active)
- growth [9]: -14.3% (active)
- growth [10]: 2.73% (active)
- growth [11]: -4.05% (active)
- growth [12]: -45.3% (active)
- growth [13]: 2.57% (active)
- growth [14]: -3.61% (active)
- growth [15]: -2.49% (active)
- growth [16]: -51% (active)
- growth [17]: -60.5% (active)
- growth [18]: -23.5% (active)
- growth [19]: -27.7% (active)
